# Paper PMC5913336, “True equilibrium measurement of transcription factor-DNA binding affinities using automated polarization microscopy”
# Target: T1, Kni (Drosophila melanogaster, UniProt P10734 2-102)
# T1 sequence: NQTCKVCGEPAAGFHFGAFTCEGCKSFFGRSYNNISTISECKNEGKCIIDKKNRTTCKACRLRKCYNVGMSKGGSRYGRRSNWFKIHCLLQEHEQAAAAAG
# Test: FP; 33 mM phosphate pH 7.0, 90 mM NaCl, 0.01% Tween 20, 0.1 mM DTT, 0.5% agarose; room temperature
# Conditions: tags: N-GST (pGEX-6P-1, kept); dsDNA, one strand shown
row,Sequence,binding signal
1,CAAAACTAGAGCATT,2.42 Kd / Kd of best base at the position
2,CAAAATTAGAGCACT,1.05 Kd / Kd of best base at the position
3,AAAAACTAGAGCACT,1.14 Kd / Kd of best base at the position
4,GAAAACTAGAGCACT,1.36 Kd / Kd of best base at the position
5,CAAAACTAGAGGACT,36 Kd / Kd of best base at the position
6,CAAAACTAGACCACT,3.9 Kd / Kd of best base at the position
7,CAACACTAGAGCACT,31.8 Kd / Kd of best base at the position
8,CACAACTAGAGCACT,2.2 Kd / Kd of best base at the position
9,CAAACCTAGAGCACT,16.3 Kd / Kd of best base at the position
10,CAAAACTAGAGCCCT,12.1 Kd / Kd of best base at the position
11,CAAAACTAGAGCGCT,3.42 Kd / Kd of best base at the position
12,CCAAACTAGAGCACT,1.71 Kd / Kd of best base at the position
13,CAAAACCAGAGCACT,2.45 Kd / Kd of best base at the position
14,CAAAACTAGAACACT,3.87 Kd / Kd of best base at the position
15,CAAAACTAGAGCACA,2.62 Kd / Kd of best base at the position
16,CAAAACTGGAGCACT,1.5 Kd / Kd of best base at the position
17,CAAAAATAGAGCACT,2.52 Kd / Kd of best base at the position
18,CAAAACTAGAGCACC,2.3 Kd / Kd of best base at the position

row,Sequence,binding signal
1,CAATACTAGAGCACT,6.63 Kd / Kd of best base at the position
2,CAAAACTAGAGCTCT,7.77 Kd / Kd of best base at the position
3,CAAAACTTGAGCACT,25.5 Kd / Kd of best base at the position
4,TAAAACTAGAGCACT,1.43 Kd / Kd of best base at the position
5,CAAAAGTAGAGCACT,1.65 Kd / Kd of best base at the position
6,CAAAACTAAAGCACT,8.43 Kd / Kd of best base at the position
7,CAAAACTACAGCACT,52.4 Kd / Kd of best base at the position
8,CAAAACTAGCGCACT,9.49 Kd / Kd of best base at the position
9,CAAAACTCGAGCACT,9.21 Kd / Kd of best base at the position
10,CTAAACTAGAGCACT,1.45 Kd / Kd of best base at the position
11,CAAAGCTAGAGCACT,16.3 Kd / Kd of best base at the position
12,CAAAACTATAGCACT,12.9 Kd / Kd of best base at the position
13,CAAAACTAGGGCACT,2.34 Kd / Kd of best base at the position
14,CAAAACTAGAGCAGT,2.97 Kd / Kd of best base at the position
15,CAAAACTAGAGCAAT,2.66 Kd / Kd of best base at the position
16,CAAAACTAGATCACT,1.39 Kd / Kd of best base at the position
17,CAAGACTAGAGCACT,9.44 Kd / Kd of best base at the position
18,CAAAACTAGAGAACT,69.3 Kd / Kd of best base at the position

# Target: T2, Pan (Drosophila melanogaster, UniProt P91943 258-356)
# T2 sequence: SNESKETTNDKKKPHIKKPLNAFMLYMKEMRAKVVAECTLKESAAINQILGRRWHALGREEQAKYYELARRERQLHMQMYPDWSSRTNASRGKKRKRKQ
# Test: as above
# Conditions: tags: N-GST (pGEX-6P-1, kept); dsDNA, one strand shown
row,Sequence,binding signal
1,AGTCTTTGATAAT,1.35 Kd / Kd of best base at the position
2,AGTCTTTCATAAA,8.7 Kd / Kd of best base at the position
3,AGTATTTGATAAA,5.89 Kd / Kd of best base at the position
